Measurements reported in PubChem BioAssay (NCI).
The panel holds about 83,000 compounds, 20% with a hit somewhere; the sample as a whole holds those more often.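 Growth was measured after 48 h exposure to one concentration of compound in 96-well plates. Values under 10 count as active.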 Activity calls are given as the source filed them.

Tests used:
Assay in all cases: NCI-60 one-dose screen, 48 h (100 = growth as untreated, 0 = no growth, -100 = all killed)
Conditions in all cases: 10 µM unless noted
HCT-15 colon = test system: HCT-15 colon
HT29 colon = test system: HT29 colon
U251 CNS = test system: U251 CNS
PC-3 prostate = test system: PC-3 prostate
SK-MEL-5 melanoma = test system: SK-MEL-5 melanoma
UACC-62 melanoma = test system: UACC-62 melanoma
LOX IMVI melanoma = test system: LOX IMVI melanoma
SK-MEL-28 melanoma = test system: SK-MEL-28 melanoma
SK-MEL-2 melanoma = test system: SK-MEL-2 melanoma
EKVX NSCLC = test system: EKVX NSCLC
SN12C renal = test system: SN12C renal
UO-31 renal = test system: UO-31 renal
TK-10 renal = test system: TK-10 renal
ACHN renal = test system: ACHN renal
CAKI-1 renal = test system: CAKI-1 renal
A498 renal = test system: A498 renal
CCRF-CEM leukemia = test system: CCRF-CEM leukemia
MOLT-4 leukemia = test system: MOLT-4 leukemia
SNB-19 CNS = test system: SNB-19 CNS

Measured: growth

Cc1ccc(S(=O)(=O)NC(=O)n2cc(-c3ccncc3)c(-c3ccc(Cl)c(O)c3)n2)cc1
inactive: HCT-15 colon 107% | HT29 colon 101% | U251 CNS 111% | PC-3 prostate 95.3% | SK-MEL-5 melanoma 100% | UACC-62 melanoma 85.2% | LOX IMVI melanoma 93.4% | SK-MEL-28 melanoma 130% | SK-MEL-2 melanoma 90.9% | EKVX NSCLC 110% | SN12C renal 99.9% | UO-31 renal 107% | TK-10 renal 95.5% | ACHN renal 94.5% | CAKI-1 renal 95.5% | A498 renal 105% | CCRF-CEM leukemia 93.9% | MOLT-4 leukemia 85.2%

CCC1=CCC[C@@]2(C)CCC[C@@]3(C)CCCC(C)(C)[C@]1([O-])[O+]32
inactive: HCT-15 colon 108% | HT29 colon 102% | SNB-19 CNS 102% | U251 CNS 103% | PC-3 prostate 96.5% | SK-MEL-5 melanoma 101% | UACC-62 melanoma 103% | SK-MEL-28 melanoma 96.8% | SK-MEL-2 melanoma 110% | SN12C renal 106% | UO-31 renal 100% | TK-10 renal 109% | ACHN renal 105% | CAKI-1 renal 94.7% | A498 renal 83.3% | CCRF-CEM leukemia 127% | MOLT-4 leukemia 104%

CCOC(=O)c1ccc2c(c1)nc(-c1ccc(OCc3ccccc3)c(OC)c1)n2-c1cc(C(C)(C)C)[nH]n1
inactive: HCT-15 colon 59.4% | HT29 colon 71.7% | SNB-19 CNS 105% | U251 CNS 91.9% | PC-3 prostate 55.5% | SK-MEL-5 melanoma 65.3% | UACC-62 melanoma 84.3% | SK-MEL-28 melanoma 107% | SK-MEL-2 melanoma 92.9% | SN12C renal 85.8% | UO-31 renal 67.5% | TK-10 renal 90.5% | ACHN renal 72.1% | CAKI-1 renal 76.5% | A498 renal 72.3% | MOLT-4 leukemia 43.4%

CCN(CC)CCCNc1nccc2ccc(Cl)cc12
inactive: HCT-15 colon 104% | HT29 colon 96.9% | U251 CNS 96.8% | PC-3 prostate 73.6% | SK-MEL-5 melanoma 99.3% | UACC-62 melanoma 108% | LOX IMVI melanoma 94.7% | SK-MEL-28 melanoma 117% | SK-MEL-2 melanoma 114% | EKVX NSCLC 103% | SN12C renal 99.6% | UO-31 renal 94.7% | TK-10 renal 99.8% | ACHN renal 112% | CAKI-1 renal 108% | A498 renal 97.9% | CCRF-CEM leukemia 93.1% | MOLT-4 leukemia 103%

O=C(c1ccccc1)c1c(/C=C/c2ccccc2)c2ccccc2[nH]c1=O
inactive: HCT-15 colon 101% | HT29 colon 106% | U251 CNS 90.5% | PC-3 prostate 89.5% | SK-MEL-5 melanoma 96.4% | UACC-62 melanoma 70.3% | LOX IMVI melanoma 105% | SK-MEL-28 melanoma 113% | SK-MEL-2 melanoma 92.6% | EKVX NSCLC 98.2% | SN12C renal 92.7% | UO-31 renal 73.6% | TK-10 renal 97.8% | ACHN renal 93.5% | CAKI-1 renal 91.8% | A498 renal 97.6% | CCRF-CEM leukemia 87.6% | MOLT-4 leukemia 84.1%

COc1c2occc2c(OC)c2c(=O)c(-c3cc(-c4ccc(F)cc4)c(C#N)c(N)n3)c(C)oc12
active: LOX IMVI melanoma 6.13% | MOLT-4 leukemia 5.86%
inactive: HCT-15 colon 31.4% | HT29 colon 14.2% | SNB-19 CNS 51.2% | U251 CNS 30.6% | PC-3 prostate 22.8% | SK-MEL-5 melanoma 37.1% | SK-MEL-2 melanoma 59.9% | EKVX NSCLC 32% | SN12C renal 39.5% | UO-31 renal 25.3% | TK-10 renal 53.7% | ACHN renal 41.8% | CAKI-1 renal 50.5% | A498 renal 25.7% | CCRF-CEM leukemia 16%

C=C1c2nc3ccccc3n2C=C(c2ccc(Cl)cc2)N1Cc1ccccc1
inactive: HCT-15 colon 78.2% | HT29 colon 77.4% | SNB-19 CNS 85.3% | U251 CNS 90.9% | SK-MEL-5 melanoma 79.1% | UACC-62 melanoma 71% | LOX IMVI melanoma 90.5% | SK-MEL-28 melanoma 147% | SK-MEL-2 melanoma 69.7% | EKVX NSCLC 70.8% | SN12C renal 95.1% | UO-31 renal 48.2% | TK-10 renal 119% | ACHN renal 81.4% | CAKI-1 renal 79% | A498 renal 84.7% | CCRF-CEM leukemia 78.9% | MOLT-4 leukemia 58.5%

COc1ccc(-c2nc(/C=N/Nc3cc(C)nc4ccc(Cl)cc34)c(C)o2)cc1
inactive: SK-MEL-5 melanoma 57% | UACC-62 melanoma 14.5% | SK-MEL-2 melanoma 101% | A498 renal 73%
active: HCT-15 colon -91.5% | HT29 colon -96.1% | U251 CNS -95.9% | PC-3 prostate -73.1% | LOX IMVI melanoma -97% | SK-MEL-28 melanoma -41.3% | EKVX NSCLC -19.4% | SN12C renal -92.9% | UO-31 renal -98.4% | TK-10 renal -36.1% | ACHN renal -100% | CAKI-1 renal -85.6% | CCRF-CEM leukemia -54.3% | MOLT-4 leukemia -46.7%

O=C1CS/C(=N\Nc2cc(=O)[nH]c3ccccc23)N1c1ccccc1
inactive: HCT-15 colon 94.5% | HT29 colon 98.6% | U251 CNS 95% | PC-3 prostate 80.9% | SK-MEL-5 melanoma 96.2% | UACC-62 melanoma 85.5% | LOX IMVI melanoma 88.2% | SK-MEL-28 melanoma 111% | SK-MEL-2 melanoma 100% | EKVX NSCLC 87.3% | SN12C renal 94.1% | UO-31 renal 69.7% | TK-10 renal 111% | ACHN renal 93.6% | CAKI-1 renal 81.3% | A498 renal 81.7% | CCRF-CEM leukemia 86.2% | MOLT-4 leukemia 98.8%

CC(=O)c1cc2c(N)c(C(=O)Nc3cccc4c3OCCO4)sc2nc1C
inactive: HCT-15 colon 97.3% | HT29 colon 103% | U251 CNS 99.4% | PC-3 prostate 91.4% | SK-MEL-5 melanoma 95.3% | UACC-62 melanoma 67.8% | LOX IMVI melanoma 97.5% | SK-MEL-28 melanoma 94% | SK-MEL-2 melanoma 67.1% | EKVX NSCLC 102% | SN12C renal 103% | UO-31 renal 90.2% | TK-10 renal 104% | ACHN renal 104% | CAKI-1 renal 71.7% | CCRF-CEM leukemia 96.7% | MOLT-4 leukemia 97.4%
active: A498 renal 8.65%

COc1ccc(Nc2[nH]n3c(=O)cc(-c4ccccc4)nc3c2C(=O)Nc2ccc(C)cc2)c(OC)c1
inactive: HCT-15 colon 89.6% | HT29 colon 112% | U251 CNS 60.3% | PC-3 prostate 76.9% | SK-MEL-5 melanoma 98.4% | UACC-62 melanoma 64% | LOX IMVI melanoma 87% | SK-MEL-28 melanoma 95% | SK-MEL-2 melanoma 103% | EKVX NSCLC 89.8% | SN12C renal 85.9% | UO-31 renal 74.7% | TK-10 renal 108% | ACHN renal 88.5% | CAKI-1 renal 90.4% | A498 renal 108% | CCRF-CEM leukemia 66.5% | MOLT-4 leukemia 69.4%

CN1CCN(CCCOc2ccc3nc(Nc4ccc(Cl)c(C(F)(F)F)c4)ccc3c2)CC1
active: HCT-15 colon 2.44% | HT29 colon -37.5% | LOX IMVI melanoma -83.7%
inactive: SNB-19 CNS 66% | U251 CNS 23.3% | PC-3 prostate 40.6% | SK-MEL-5 melanoma 76.9% | SK-MEL-2 melanoma 89.9% | EKVX NSCLC 71.8% | SN12C renal 63.9% | UO-31 renal 69.6% | TK-10 renal 75.9% | ACHN renal 55.9% | CAKI-1 renal 83.8% | A498 renal 101% | CCRF-CEM leukemia 17.6% | MOLT-4 leukemia 19.1%

C=CCn1c2ccccc2c2c3c(c4c5ccccc5n(CC=C)c4c21)C(=O)N(O)C3=O
inactive: HCT-15 colon 35.5% | HT29 colon 19.2% | SNB-19 CNS 36.1% | U251 CNS 11.5% | PC-3 prostate 21.8% | SK-MEL-2 melanoma 70.4% | EKVX NSCLC 66% | TK-10 renal 50.8% | A498 renal 23.7% | CCRF-CEM leukemia 10.2%
active: SK-MEL-5 melanoma -48.5% | LOX IMVI melanoma -81.2% | SN12C renal 9.32% | UO-31 renal -47% | ACHN renal -33.6% | CAKI-1 renal -70.6% | MOLT-4 leukemia -10.4%

COc1ccc(/C=C2\N=C(c3ccccc3)N(C(=O)c3ccccc3O)NC2=O)cc1
inactive: HCT-15 colon 104% | HT29 colon 104% | SNB-19 CNS 96.6% | U251 CNS 94.2% | SK-MEL-5 melanoma 101% | UACC-62 melanoma 82.8% | LOX IMVI melanoma 95.6% | SK-MEL-28 melanoma 109% | EKVX NSCLC 88.3% | SN12C renal 86.6% | UO-31 renal 95.9% | TK-10 renal 97.7% | ACHN renal 103% | CAKI-1 renal 97.9% | A498 renal 73.6% | MOLT-4 leukemia 48.3%

N[C@@H]1CCN(C(=O)c2cc3cc(Cl)c(F)c(F)c3[nH]2)C1
inactive: HCT-15 colon 96.8% | HT29 colon 88% | SNB-19 CNS 90.2% | U251 CNS 86.2% | PC-3 prostate 90.5% | UACC-62 melanoma 104% | LOX IMVI melanoma 84% | SK-MEL-28 melanoma 105% | SK-MEL-2 melanoma 99.4% | EKVX NSCLC 86.9% | SN12C renal 90.6% | UO-31 renal 63.4% | TK-10 renal 101% | ACHN renal 90.9% | CAKI-1 renal 68% | CCRF-CEM leukemia 102% | MOLT-4 leukemia 94.7%

Clc1cc(Cl)c2nc(-c3ccc(-c4ccc(/C=N/NC5=NCCN5)cc4)s3)cn2c1
inactive: HCT-15 colon 38% | HT29 colon 35% | SNB-19 CNS 100% | U251 CNS 87.2% | PC-3 prostate 76.5% | SK-MEL-5 melanoma 88% | UACC-62 melanoma 98.8% | SK-MEL-28 melanoma 99.7% | SK-MEL-2 melanoma 106% | EKVX NSCLC 80.8% | SN12C renal 92.5% | UO-31 renal 72% | TK-10 renal 110% | ACHN renal 105% | A498 renal 38% | MOLT-4 leukemia 73%

Cc1ccc2ccccc2c1C[n+]1ccccc1
inactive: HCT-15 colon 107% | HT29 colon 92% | U251 CNS 83.6% | PC-3 prostate 83.4% | SK-MEL-5 melanoma 110% | UACC-62 melanoma 99.8% | LOX IMVI melanoma 94.5% | SK-MEL-28 melanoma 110% | SK-MEL-2 melanoma 111% | EKVX NSCLC 58.2% | SN12C renal 98.4% | UO-31 renal 84% | TK-10 renal 88.4% | ACHN renal 106% | CAKI-1 renal 92.8% | A498 renal 79.3%
